Rows were chosen to be rich in hits. Some 7.4% of all compounds tested hit in one or more screens of this group.
FXIa inh mix = factor XIa (human) inhibition, mixture screen | inhibition, % at 5 µM | actives 0.19% (n = 62,000) | purified FXIa, fluorogenic substrate, pooled mixtures | P03951;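 note: each value is inhibition by a whole ten-compound pool holding the compound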
FXIIa inh mix = blocks human factor XIIa in pooled compound mixtures. P00748. purified FXIIa, fluorogenic substrate. inhibition, % at 5 µM. actives 0.2% (n = 62,000). AID 684
hDAT+cocaine = human DAT dopamine uptake with cocaine, either direction; B-score at 10 µM; AID 449768; actives 1.3% (n = 110,000); LLC-PK1 hDAT cells, [14C]-dopamine uptake with cocaine IC80; actives deviate in either direction;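 active = Z score or B-score, a plate-position-corrected score, falls beyond the plate's 99.7% confidence bounds, in either direction; inactive = both scores lie inside the 99.7% bounds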
M1 agonist = agonists of M1 muscarinic receptor; actives 3% (n = 64,000); B-score at 10 µM; CHO-M1 cells, Fluo-4 calcium fluorescence, agonist mode; stronger effect = higher value;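 active = fluorescence rise, raw or as B-score row- and column-corrected plate score, outside the 99.7% band of its plate's samples, either direction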
M1 antag = antagonists of rat M1 muscarinic receptor | CHO-M1 cells, Fluo-4 calcium, ACh EC80 antagonist mode; stronger effect = lower value | AID 628 | P08482 | B-score at 10 µM | actives 3.4% (n = 64,000);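 active = calcium fluorescence response, raw or row-and-column corrected B-score, differing from the plate sample mean either way at a set confidence level, mostly lower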
Target sequence (P08482 whole entry, looked up): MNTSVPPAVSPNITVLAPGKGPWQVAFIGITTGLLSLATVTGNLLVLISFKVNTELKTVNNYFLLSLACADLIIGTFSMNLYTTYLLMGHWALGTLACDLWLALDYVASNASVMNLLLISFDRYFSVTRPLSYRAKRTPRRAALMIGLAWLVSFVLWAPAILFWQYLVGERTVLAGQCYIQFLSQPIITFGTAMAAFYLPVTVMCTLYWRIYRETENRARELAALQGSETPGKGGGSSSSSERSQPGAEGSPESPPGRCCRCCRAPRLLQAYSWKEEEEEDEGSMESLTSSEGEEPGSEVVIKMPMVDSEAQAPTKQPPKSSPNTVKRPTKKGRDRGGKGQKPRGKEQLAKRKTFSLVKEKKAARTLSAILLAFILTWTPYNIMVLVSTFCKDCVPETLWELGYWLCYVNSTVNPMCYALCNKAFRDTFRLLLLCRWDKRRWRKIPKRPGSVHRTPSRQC
D1 allo mod = allosterically modulates the human D1 dopamine receptor | P21728 | HEK293 D1, CRE-luciferase, dopamine EC30 potentiation; actives deviate in either direction | B-score at 10 µM | actives 5.9% (n = 58,000);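 active = luminescence count or its row- and column-corrected plate score outside the 99.7% band of the plate's sample wells, on either side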
M1 agonist conf = rat M1 muscarinic agonism, confirmation | shares compounds with M1 agonist | CHO-M1 cells, Fluo-4 calcium fluorescence, agonist mode; actives lie on both sides | fluorescence change (max-min) at 10 µM | actives 19% (n = 1,700) | AID 1488;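 active = fluorescence change differs from the solvent-only DMSO control mean at a set confidence level in both duplicate runs; inconclusive = differs from solvent-only control mean in just one of two runs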;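 note: an EC20 dose of acetylcholine follows compound addition during the same imaging run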
M4 agonist ctr = rat M4 muscarinic agonism, M1 counter-screen. shares compounds with M1 agonist. CHO M4/Gqi5 cells, Fluo-4 calcium fluorescence, agonist mode; actives lie on both sides. fluorescence change (max-min) at 10 µM. actives 9% (n = 1,700);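 active = fluorescence change differing from the plate's solvent-only control wells at 99.7% confidence in both duplicates, whether higher or lower; inconclusive = differs from solvent controls in only one of two duplicates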
Each line names hits and unclear results; the compound was inactive in the other large screens (follow-up assays come after a bar, where shown). Cut-off read from the data, not from the text of the source, unless noted: active = inhibition above about 20% (passing the limit was not always enough); inactive = the rest.

COc1cccc(N2CCN(C3CCCC(C)C3)CC2)c1 (stereo not given)	M1 agonist 3.6 | M1 agonist conf inactive | M4 agonist ctr inactive
O=C(CSCC(=O)N1CCCCC1)Nc1nc(-c2ccc(Cl)s2)cs1	M1 agonist 4.8 (no result: D1 allo mod) | M1 agonist conf inconclusive | M4 agonist ctr inactive
Cc1ccccc1OCCNC(=O)c1ccccc1Sc1ccccc1C#N	none (no result: FXIa inh mix, FXIIa inh mix, M1 agonist, M1 antag, D1 allo mod)
O=C(CN1CCOCC1)Nc1scc(-c2ccccc2)c1C(=O)N1CCOCC1	M1 agonist 3.4 | M1 agonist conf inconclusive | M4 agonist ctr inactive
CCn1nnc(NC(=O)C(C)Oc2ccc(Cl)cc2Cl)n1 (stereo not given)	none
c1ccc(-c2nnc3sc(-c4ccncc4)nn23)cc1	none
O=C(NCc1cccs1)Nc1ccc2c(c1)OCO2	M1 agonist 3.1 | M1 agonist conf inconclusive | M4 agonist ctr inactive
CCN(C1CCCCC1)S(=O)(=O)c1ccc(S(=O)(=O)NCc2ccncc2)cc1	M1 agonist 3.7, M1 antag -2.2 | M1 agonist conf inactive | M4 agonist ctr inactive
Cc1cc2ncn(/N=C/c3cc(Br)ccc3O)c2cc1C	none
O=C(c1cnc(N2CCN(c3ncccn3)CC2)c2ccccc12)N1CCN(c2ncccn2)CC1	M1 agonist 11 | M1 agonist conf inactive | M4 agonist ctr inactive
CN(C(=O)c1cnc(N2CCN(c3ncccn3)CC2)c2ccccc12)c1ccc(Cl)cc1	M1 agonist 5.3 | M1 agonist conf inactive | M4 agonist ctr inconclusive
CCCCCCc1c(O)c2ccccc2[nH]c1=O	M1 agonist 13 | M1 agonist conf inactive | M4 agonist ctr inactive
CCN1CCN(S(=O)(=O)Cc2ccccc2)CC1	none
CCOc1ccc(C2=Nn3c(nnc3-c3ccco3)SC2)cc1	none (no result: FXIa inh mix, FXIIa inh mix, M1 agonist, M1 antag, D1 allo mod)
CCNC(=O)Cn1c(=O)c2c(ncn2Cc2ccccc2)n(Cc2ccccc2)c1=O	none (no result: FXIa inh mix, FXIIa inh mix, M1 agonist, M1 antag, D1 allo mod)
Cc1cc(=O)oc2ccc(OC(=O)c3cccc(S(=O)(=O)N4CCOCC4)c3)cc12	M1 agonist 4.8 | M1 agonist conf inconclusive | M4 agonist ctr inactive
COC(=O)c1ccc2c(c1)SC1=C(CCCC1=O)N2	M1 agonist 11 | M1 agonist conf inactive | M4 agonist ctr inconclusive
CCCCOc1ccccc1C1C(C(=O)OC)=C(C)N(C)C(C)=C1C(=O)OC	none (no result: M1 agonist, M1 antag, D1 allo mod)
CCOC(=O)c1cc(OCC(=O)NC(C)C(C)C)cc(C(=O)OCC)c1 (stereo not given)	none
CC(C)NC(=O)c1ccccc1NC(=O)C1CCCO1 (stereo not given)	none (no result: FXIa inh mix, FXIIa inh mix, M1 agonist, M1 antag, D1 allo mod)
CC(C)OC(=O)CC(=O)CSc1nc2c(cc1C#N)CCCC2	none
CC(C)CCNC(=O)COc1ccc2c(c1)C(=O)CC(C)(C)O2	none (no result: FXIa inh mix, FXIIa inh mix, M1 agonist, M1 antag, D1 allo mod)
Cc1ccc(/C(C#N)=C\c2cn(C)c3ccccc23)cc1	M1 agonist -2.7 | M1 agonist conf inactive | M4 agonist ctr inactive
O=C(CSc1nc2[nH]ncc2c(=O)n1-c1ccccc1)c1ccc2c(c1)OCCO2	M1 agonist 7.2 | M1 agonist conf inconclusive | M4 agonist ctr inactive
Cc1ccccc1OCc1nc(-c2ccccc2)no1	M1 agonist -2.4 | M1 agonist conf inactive | M4 agonist ctr inactive
C[C@H](NC(=O)c1nc[nH]c1C(=O)NCc1ccccc1)C(=O)OC(C)(C)C	none (no result: FXIa inh mix, FXIIa inh mix, M1 agonist, M1 antag, D1 allo mod)
CCOC(=O)c1c(C)c(C(=O)N2CCCCCC2)c(C)n1C	none (no result: D1 allo mod)
CCCc1nc(SCC(=O)N2CCN(c3ccccc3)CC2)c2c(=O)n(C)c(=O)n(C)c2n1	M1 agonist 7.23, M1 antag -8.08 | M1 agonist conf inactive | M4 agonist ctr inactive
O=C(Nc1ccc2c(c1)OCO2)N1CCN(c2cccc(C(F)(F)F)c2)CC1	M1 agonist 2.9 (no result: D1 allo mod) | M1 agonist conf inconclusive | M4 agonist ctr inconclusive
